# Reference: PubChem BioAssay AID1347383 (Zoeller Lab, School of Medicine, Boston University, 2020)
# The source made the active and inactive calls.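 Rule for the calls: active = cell survival after UV exposure 2 SD above solvent-only control wells at 10 µM, confirmed on one or two repeats; inactive = the rest.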
# Test: protection of CHO cells from pyrene-fatty acid UV killing, primary screen, phospholipid biosynthesis inhibitor project, ZR-82 cells, Analyticon library, screen 2 (AID 1347383);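 note: survival reflects blocked phospholipid synthesis cutting uptake of the phototoxic fatty acid; compound and fatty acid exposure 3 h then viability read next day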
# Conditions: ZR-82 CHO cells, CellTiter Blue, at 10 µM, peroxisome-deficient CHO-K1 variant, with DGAT-1, DGAT-2 and ACAT inhibitors
row,Compound,outcome
1,COc1cc(CC2COC(=O)C2(O)Cc2ccc(O)c(OC)c2)ccc1O (stereo not given),inactive
2,CC(=O)NC(Cc1c[nH]c2ccccc12)C(=O)O (stereo not given),inactive
3,C[C@H]1C=CC2=CCCC[C@@H]2[C@H]1CC[C@@H]1C[C@@H](O)CC(=O)O1,inactive
4,C=C1C[C@H](O)C[C@]2(C)CC[C@@H](C(C)(C)O)CC12 (stereo not given in full),inactive
5,O=C(/C=C/c1ccc(O)cc1)c1c(O)cc(O)cc1O,inactive
6,CC(C)=CCCC1(C)C=Cc2c(c(C)cc3c2[nH]c2ccccc23)O1 (stereo not given),inactive
7,COc1cc(CNC(=O)CCCCCCC(C)C)ccc1O,inactive
8,CC(C)=CCn1cnc(=N)c2[nH]cnc21,inactive
9,C=C1C(=O)O[C@@H]2/C=C(\C)CC/C=C(\C(=O)O)C[C@@H](OC(=O)/C(C)=C/C)C12 (stereo not given in full),inactive
10,C/C=C(/C)C(=O)OC1C2OC2C2(CO2)C2C3OC(=O)C(C)C3CCC12C (stereo not given),inactive
11,C=C(C)[C@@H]1CC[C@]2(C(=O)O)CC[C@]3(C(=O)O)[C@H](CCC4[C@@]5(C)CCC(=O)C(C)(C)C5CC[C@]43C)C12 (stereo not given in full),inactive
12,CC(C)c1ccc2c(c1)CCC1[C@](C)(C(=O)O)CCC[C@]21C (stereo not given in full),inactive
13,Cc1cc(O)cc2c(=O)oc(CC(C)O)cc12 (stereo not given),inactive
14,CC(C)c1ccc2c(c1)[C@H](O)CC1[C@@](C)(C(=O)O)CCC[C@]21C (stereo not given in full),inactive
15,COc1ccc(/C=C/C(=O)O)cc1O,inactive
16,O=C1CCC(=O)NCCCCCN(O)C(=O)CCC(=O)NCCCCCN(O)C(=O)CCC(=O)NCCCCCN1,inactive
17,CCC(O)c1cccc(O)c1CN (stereo not given),inactive
18,CC(C)(O)/C=C/C1=CC(O)C(C)(O)CC1O (stereo not given),inactive
19,C=C1CCC2C(OC(=O)C2(O)COC(C)=O)C2C(=C)C(O)CC12 (stereo not given),inactive
20,O=C(O)C12CCCC(CO)(CO)C1CCC13CC4C(CC12)C4(CO)C3 (stereo not given),inactive

row,Compound,outcome
1,CC1=C(C)C(=O)OC(C(C)C2C(O)CC3C4C5OC5C5(O)CC=CC(=O)C5(C)C4CCC32C)C1 (stereo not given),inactive
2,CNC(=O)Oc1ccc2c(c1)[C@]1(C)CCN(C)[C@@H]1N2C,inactive
3,CC[C@H]1C(=O)CC2C3CCC4C[C@@H](O)[C@]5(O)C[C@]4(CO5)C3CC[C@@]21C (stereo not given in full),inactive
4,CC(O)C(O)/C=C/c1cccc(=O)o1 (stereo not given),inactive
5,CCCCC[C@H](O)[C@H]1C(=O)OC[C@H]1CO,inactive
6,COc1cc(O)cc(O)c1C(=O)/C=C/c1ccc(O)cc1,inactive
7,COc1c2c(c(OC)c3oc(=O)ccc13)OC(C)(C)C(O)C2O (stereo not given),inactive
8,Cn1c2c(c(=O)c3cc(O)ccc31)CC(C(C)(C)O)O2 (stereo not given),inactive
9,C=C(Oc1cccc(C(=O)O)c1)C(=O)O,inactive
10,COc1ccc2c(c1OC)C(=O)N1CCc3cc4c(cc3C(=O)C21O)OCO4 (stereo not given),inactive
11,O=C(/C=C/C=C/c1ccc2c(c1)OCO2)N1CCCCC1,inactive
12,C=C1CCC2[C@@](C)(CO)CCC[C@]2(C)[C@H]1CC/C(C)=C/CO (stereo not given in full),inactive
13,CC(C)Cc1cnc(CCC(N)=O)c(=O)[nH]1,inactive
14,CC1(C)CC(O)CC2(C)OC(=O)C=C12 (stereo not given),inactive
15,COc1cc(OC2O[C@H](CO)[C@@H](O)[C@H](O)[C@H]2O)c2c(=O)c(-c3ccc(O)cc3)coc2c1 (stereo not given in full),inactive
16,O=C1c2ccc(O)cc2O[C@@H](c2ccc(O)c(O)c2)[C@@H]1O,inactive
17,COC(=O)C(CO)NC(=O)c1cccc(O)c1O (stereo not given),inactive
18,COc1cc(O)cc2occ(-c3ccc(O)cc3O)c(=O)c12,inactive
19,CCC1CN2CCc3cc(OC)c(OC)cc3C2CC1CC1NCCc2cc(OC)c(OC)cc21 (stereo not given),inactive
20,CC(=O)CCCCCCc1ccc2c(c1)OCO2,inactive
